An excerpt weighted towards active compounds, which were near 3.6% of everything screened.
B2AR arrestin ag: ADRB2 beta-arrestin recruitment; 44,000 tested, under 10 active; P07550; Potency, µM (doses to about 46.1 µM), most hits filed as activators; HTLA Tango cells, beta-arrestin recruitment, luciferase luminescence, 18 h
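Tango cell line, 1% FBS DMEM; cpd titration up to 46 microM; 18 hr, 37 degrees C, 5% CO2. Luciferin/ATP substrate mix added, 15 min RT, luminescence. %Activity, CRC fitting, curve-class categorization.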
GALC G270D up: enhancers of human galactocerebrosidase G270D mutant activity in cells; 145M-Twi-hGALC-G270D cells, HMU-beta-Gal fluorescence, 48 h; P54803; Potency, µM (series often up to 57.5 µM), actives largely listed as activators; 45,000 compounds, 0.1% hits; AID 1159614; also: nearly all actives have a fitted effect of over 65% in size
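qHTS, 1536-well; 145M-Twi-hGALC-G270D cells (WT line also made) in DMEM/F12 + 10% FBS; compound incubation on live cells; HMU-β-gal 0.1 mM final, pH 5.2, NaTC; carbonate stop; fluorescence increase = enhanced residual activity.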
GALK inhibitor: inhibits human galactokinase | P51570 | recombinant GALK, Kinase-Glo ATP luminescence, 1 h | Potency, µM (doses to about 57.5 µM), hits mostly inhibitors | 44,000 tested, under 10 active
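Human GALK (5 nM) was incubated with 35 uM ATP and 100 uM galactose in 20 mM HEPES pH 8.0 with MgCl2, NaCl, DTT and BSA for 1 h at room temperature. Remaining ATP was measured by Kinase-Glo Plus luminescence.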
NTMT1 inhibitor: NTMT1 methyltransferase inhibition; NTMT1 MTase-Glo SAH luminescence, purified enzyme; AID 1645870; Q9BV86; Potency, µM (doses to about 114 µM), hits mostly inhibitors; 59,000 compounds, 2.5% hits; also: nearly all actives have a fitted effect of over 65% in size
Target sequence (Q9BV86 whole entry, looked up): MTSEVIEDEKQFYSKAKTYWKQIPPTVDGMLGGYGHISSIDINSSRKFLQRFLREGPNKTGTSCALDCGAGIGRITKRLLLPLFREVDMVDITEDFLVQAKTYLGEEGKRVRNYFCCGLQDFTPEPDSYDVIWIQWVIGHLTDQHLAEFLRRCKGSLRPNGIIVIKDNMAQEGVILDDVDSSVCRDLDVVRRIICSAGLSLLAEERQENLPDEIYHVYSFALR
GPR32 ag: GPR32 (DRV1) agonism, beta-arrestin recruitment; O75388; CHO-K1 GPR32 beta-arrestin PathHunter luminescence, 90 min; zero percent set by DMSO-only wells; activation, % at 76.9 µM; 48,000 compounds, 2.5% hits;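 active = activation of at least 60% and not above a set upper limit, about 1 call in 100 departs from these limits; inconclusive = activation of 40% to 60%, or above that upper limit; inactive = activation under 40%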
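Agonism was scored as beta-arrestin recruitment to ProLink-fused GPR32 in stably transfected CHO-K1 cells, giving a chemiluminescent beta-Gal signal; compounds were incubated 90 min at 37 °C.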
DYRK1A KinaseGlo: blocks recombinant human DYRK1A kinase activity | 100 compounds, 80% hits | AID 2705 | Potency, µM (highest dose often 76.9 µM), hits mostly inhibitors | shares compounds with NTMT1 inhibitor | recombinant DYRK1A, Kinase-Glo ATP depletion luminescence
CLK4 KinaseGlo: CLK4 kinase inhibition, SAR round 2; shares compounds with NTMT1 inhibitor; Potency, µM (top dose mostly 76.9 µM), most hits filed as inhibitors; recombinant Clk4, Kinase-Glo ATP luminescence, 4.5 h; 90 compounds, 90% hits; AID 493204
Sfp qHTS opt: inhibitors of Bacillus subtilis Sfp PPTase, optimization followup; Potency, µM (series often up to 114 µM), most hits filed as inhibitors; AID 540350; shares compounds with NTMT1 inhibitor; 230 compounds, 78% hits; purified Sfp PPTase enzyme activity, qHTS
Sfp inh gel: Sfp phosphopantetheinyl transferase inhibition, gel detection | AID 602362 | Potency, µM (doses to about 250 µM), actives largely listed as inhibitors | purified Sfp PPTase, gel-based product detection | 45 compounds, 90% hits | shares compounds with NTMT1 inhibitor
Sfp inh SAR2: inhibits B. subtilis Sfp PPTase in second SAR round. shares compounds with NTMT1 inhibitor. purified Sfp enzyme, PPTase activity, qHTS. Potency, µM (highest dose often 57.1 µM), usual class: inhibitors. 230 compounds, 87% hits. AID 602370
hGST A1-1 inh: hGST A1-1 enzyme inhibition, Sfp SAR counter-screen; shares compounds with NTMT1 inhibitor; hGST A1-1 enzyme activity counter-screen, qHTS; Potency, µM (top dose mostly 114 µM), hits mostly inhibitors; 55 tested, under 10 active
USP2a K63: USP2a inhibition confirmed on K63 diubiquitin; shares compounds with NTMT1 inhibitor; USP2 cleavage of DiUb K63-3IQF, fluorescence kinetic; Potency, µM (doses to about 57.5 µM), actives largely listed as inhibitors; 30 compounds, 80% hits; AID 652172
Casp6 inh: caspase-6 inhibition, USP2a inhibitor counterscreen | activity change, negative = inhibition, % at 46.1 µM | shares compounds with NTMT1 inhibitor | 30 tested, under 10 active | Caspase 6 enzyme, Caspase-Glo 6 luminescence
Target sequence (P55212 whole entry, looked up): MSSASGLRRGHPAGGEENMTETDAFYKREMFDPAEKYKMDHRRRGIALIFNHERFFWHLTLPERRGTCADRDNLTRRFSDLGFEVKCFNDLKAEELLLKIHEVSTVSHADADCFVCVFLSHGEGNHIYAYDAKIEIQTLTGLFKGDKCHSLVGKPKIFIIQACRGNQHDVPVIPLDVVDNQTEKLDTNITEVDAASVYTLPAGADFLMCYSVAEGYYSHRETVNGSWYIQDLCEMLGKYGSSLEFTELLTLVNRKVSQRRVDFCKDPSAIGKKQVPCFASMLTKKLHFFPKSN
HSD17B4 inh: counter-screen for HPGD inhibitors: human HSD17B4 inhibition; 230 compounds, 10% hits; shares compounds with NTMT1 inhibitor; purified HSD17B4, estradiol/NAD+, NADH fluorescence; AID 743187; Potency, µM (top dose mostly 57.1 µM), usual class: inhibitors
ALDH1A1 inh: ALDH1A1 (human) inhibition, HPGD counter-screen. shares compounds with NTMT1 inhibitor. recombinant ALDH1A1, NADH fluorescence, propionaldehyde/NAD+. Potency, µM (highest dose often 57.1 µM), most hits filed as inhibitors. 230 compounds, 93% hits
NNMT inh: human NNMT inhibition, NTMT1 counter-screen. shares compounds with NTMT1 inhibitor. NNMT MTase-Glo luminescence, SAH detection. Potency, µM (series often up to 57.1 µM), actives largely listed as inhibitors. 120 compounds, 10% hits. AID 1645878
Hits are given with their value; ! = a repeat was not active; [ ] = another dose, or the depositor's remark. Unless noted, calls follow the shape of the dose curve; as a rule, active = well fitted curve in the direction sought with a large enough effect; inconclusive = small, poorly fitted or top-dose-only effect, or another doubt; inactive = no such curve, though single readings can be large; an effect the other way counts as inactive or inconclusive.

What do the screens show for `CN1C[C@@H]2c3ccccc3Oc3ccc(Cl)cc3[C@H]2C1`?
NTMT1 inhibitor: inactive

Results for Cc1ccc(S(=O)(=O)Nc2ccccc2C(=O)Nc2nc(-c3ccccc3)c(C)s2)cc1 ?
NTMT1 inhibitor: inactive

Results for CN(CC(=O)O)c1ncnc2ccc(-c3ccc4c(c3)OCO4)cc12 ?
NTMT1 inhibitor: inactive; CLK4 KinaseGlo: 2.3µM

How did Cc1ccc(S(=O)(=O)Nc2cnccc2C(=O)Nc2ccncc2)cc1 do in these assays?
NTMT1 inhibitor: inconclusive; USP2a K63: inactive; Casp6 inh: inactive

How did Cc1nc(CN(C)c2ncnc3ccc(-c4ccc5[nH]ncc5c4)cc23)cs1 do in these assays?
Sfp qHTS opt: inactive; Sfp inh gel: inactive; Sfp inh SAR2: inactive; hGST A1-1 inh: inconclusive; HSD17B4 inh: 22µM; ALDH1A1 inh: 15µM

Results for Cc1ccc(-c2nn3c(-c4ccccc4)nnc3s2)cc1NC(=O)c1ccc(-c2cccc(Cl)c2)o1 ?
NTMT1 inhibitor: inactive

Results for CN(CC1CCCCO1)c1ncnc2ccc(-c3ccc4c(c3)OCO4)cc12 (stereo not given) ?
CLK4 KinaseGlo: 0.073µM

What do the screens show for `Cc1ccc(S(=O)(=O)Nc2cc(Cl)ccc2C(=O)Nc2nc(-c3ccccc3)cs2)cc1`?
NTMT1 inhibitor: 27µM!; USP2a K63: 1.7µM; Casp6 inh: inactive

How did COc1ccc(O)c(CNc2ccc(S(=O)(=O)Nc3nccs3)cc2)c1 do in these assays?
NTMT1 inhibitor: inactive

Results for CC(C)(C)OC(=O)N[C@@H](Cc1ccc(O[S+](=O)([O-])c2cccnc2)cc1)C(=O)N1CCN(c2ccccc2)CC1 ?
NTMT1 inhibitor: inactive

How did C#Cc1cccc(Nc2ncnc3cc(OC)c(OCCCCCCC(=O)NO)cc23)c1 do in these assays?
NTMT1 inhibitor: 13µM; NNMT inh: inconclusive

How did CCOC(=O)c1ccoc1-c1ccc2ncnc(NCc3ccc(C)o3)c2c1 do in these assays?
NTMT1 inhibitor: inconclusive; DYRK1A KinaseGlo: 23.2µM

Results for Cc1nc(CSc2ncnc3ccc(-c4ccc5c(c4)OCO5)cc23)cs1 ?
NTMT1 inhibitor: inconclusive; DYRK1A KinaseGlo: 2.6µM

Results for COc1ccc(NC(=O)CSc2nc3c(oc4ccccc43)c(=O)n2Cc2ccco2)cc1Cl ?
B2AR arrestin ag: inactive; GALC G270D up: inactive; GALK inhibitor: inactive; NTMT1 inhibitor: inactive; GPR32 ag: inactive

How did Cc1ccc(S(=O)(=O)Nc2ccccc2C(=O)Nc2nccs2)cc1 do in these assays?
NTMT1 inhibitor: inactive; USP2a K63: inconclusive; Casp6 inh: inactive

Results for CCCCCCCCCCC(O)C1C=CC2C(=O)N(c3ccccc3)C(=O)C2N1Nc1ccc([N+](=O)[O-])cc1 (stereo not given) ?
NTMT1 inhibitor: inactive

What do the screens show for `Cc1ccc(S(=O)(=O)Nc2ccccc2C(=O)Nc2nc(-c3ccc(Cl)cc3)cs2)cc1`?
NTMT1 inhibitor: inactive; USP2a K63: inactive; Casp6 inh: inactive

How did CN1CCN(c2cccc(Nc3nn4c(=O)c5ccc(F)cc5nc4s3)c2)CC1 do in these assays?
NTMT1 inhibitor: inactive

How did O=C(CSc1nc(-c2ccccc2)nc2cc(=O)[nH]n12)Nc1ccccc1 do in these assays?
B2AR arrestin ag: inactive; GALC G270D up: inactive; GALK inhibitor: inactive; NTMT1 inhibitor: inconclusive; GPR32 ag: inactive

What do the screens show for `Nc1ncnc2c1ncn2[C@@H]1O[C@@H](CO)[C@H](O)[C@H]1O`?
NTMT1 inhibitor: inactive

What do the screens show for `C=C1C(=O)O[C@@H]2[C@H]1CC[C@H](C)C(CCC(=O)O)C2(C)O` (stereo not given in full)?
NTMT1 inhibitor: inactive

What do the screens show for `CCOC(=O)c1ccc(-c2ccc3ncnc(NCc4csc(C)n4)c3c2)o1`?
NTMT1 inhibitor: inactive; DYRK1A KinaseGlo: 9.23µM
